The target in assay [1] is Sphingosine kinase 1 (Homo sapiens) (UniProt Q9NYA1). The conditions noted are these: at 1 µM.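 Note: mean SPHK1 inhibition value reported from the GSK PKIS kinase panel screen.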
Assay [2] concerns the target T1, Sphingosine kinase 2 (Homo sapiens) (UniProt Q9NRA0).
T1 sequence (whole entry): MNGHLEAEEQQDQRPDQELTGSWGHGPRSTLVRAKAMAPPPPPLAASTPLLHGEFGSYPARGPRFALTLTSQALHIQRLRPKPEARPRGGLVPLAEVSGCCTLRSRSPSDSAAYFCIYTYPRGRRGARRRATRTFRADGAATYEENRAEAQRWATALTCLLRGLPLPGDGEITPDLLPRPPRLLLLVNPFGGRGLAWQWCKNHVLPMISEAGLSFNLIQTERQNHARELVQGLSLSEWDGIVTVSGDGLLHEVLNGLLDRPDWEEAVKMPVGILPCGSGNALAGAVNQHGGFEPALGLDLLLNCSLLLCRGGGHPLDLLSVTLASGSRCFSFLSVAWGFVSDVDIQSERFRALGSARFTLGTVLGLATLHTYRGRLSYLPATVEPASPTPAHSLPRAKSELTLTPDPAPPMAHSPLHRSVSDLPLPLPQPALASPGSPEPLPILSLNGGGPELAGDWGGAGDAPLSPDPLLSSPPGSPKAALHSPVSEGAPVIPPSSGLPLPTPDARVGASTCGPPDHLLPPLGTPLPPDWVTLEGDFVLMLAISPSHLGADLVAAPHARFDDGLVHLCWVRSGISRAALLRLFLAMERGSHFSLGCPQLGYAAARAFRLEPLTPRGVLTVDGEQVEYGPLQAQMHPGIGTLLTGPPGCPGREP
The conditions noted are these: at 0.1 µM.

Assay [3] addresses T1, Sphingosine kinase 2 (Homo sapiens). The following applies: at 1 µM.
Assay [4] addresses Casein kinase II subunit alpha (Homo sapiens) (UniProt P68400). The following applies: at 0.1 µM.
Assay [5] has the same target. The conditions noted are these: at 1 µM.
In assay [6] the target is T2, Inhibitor of nuclear factor kappa-B kinase subunit alpha (Homo sapiens) (UniProt O15111).
T2 sequence (whole entry): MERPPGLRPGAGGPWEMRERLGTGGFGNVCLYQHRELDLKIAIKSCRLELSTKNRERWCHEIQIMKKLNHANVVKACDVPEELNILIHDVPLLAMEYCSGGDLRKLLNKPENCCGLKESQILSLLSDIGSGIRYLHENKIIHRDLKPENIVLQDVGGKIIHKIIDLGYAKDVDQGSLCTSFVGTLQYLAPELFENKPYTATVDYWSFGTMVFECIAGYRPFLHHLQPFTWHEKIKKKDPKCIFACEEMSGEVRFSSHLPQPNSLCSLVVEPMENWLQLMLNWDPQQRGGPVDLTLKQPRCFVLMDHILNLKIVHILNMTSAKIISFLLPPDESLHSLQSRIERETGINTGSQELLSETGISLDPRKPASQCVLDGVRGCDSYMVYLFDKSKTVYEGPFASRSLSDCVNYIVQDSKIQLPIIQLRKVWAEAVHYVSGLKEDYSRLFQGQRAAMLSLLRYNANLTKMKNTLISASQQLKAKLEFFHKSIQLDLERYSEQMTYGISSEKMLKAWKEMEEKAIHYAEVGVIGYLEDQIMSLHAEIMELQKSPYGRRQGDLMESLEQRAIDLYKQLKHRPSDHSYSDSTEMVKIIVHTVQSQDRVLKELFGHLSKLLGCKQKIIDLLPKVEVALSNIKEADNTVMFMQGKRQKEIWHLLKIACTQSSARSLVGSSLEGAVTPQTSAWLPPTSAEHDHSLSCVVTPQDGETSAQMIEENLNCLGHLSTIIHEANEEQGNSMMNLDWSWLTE
The following applies: at 0.1 µM.

Assay [7] has as its target T2, Inhibitor of nuclear factor kappa-B kinase subunit alpha (Homo sapiens). The conditions noted are these: at 1 µM.
In assay [8] the target is T3, Inhibitor of nuclear factor kappa-B kinase subunit beta (Homo sapiens) (UniProt O14920).
T3 sequence (whole entry): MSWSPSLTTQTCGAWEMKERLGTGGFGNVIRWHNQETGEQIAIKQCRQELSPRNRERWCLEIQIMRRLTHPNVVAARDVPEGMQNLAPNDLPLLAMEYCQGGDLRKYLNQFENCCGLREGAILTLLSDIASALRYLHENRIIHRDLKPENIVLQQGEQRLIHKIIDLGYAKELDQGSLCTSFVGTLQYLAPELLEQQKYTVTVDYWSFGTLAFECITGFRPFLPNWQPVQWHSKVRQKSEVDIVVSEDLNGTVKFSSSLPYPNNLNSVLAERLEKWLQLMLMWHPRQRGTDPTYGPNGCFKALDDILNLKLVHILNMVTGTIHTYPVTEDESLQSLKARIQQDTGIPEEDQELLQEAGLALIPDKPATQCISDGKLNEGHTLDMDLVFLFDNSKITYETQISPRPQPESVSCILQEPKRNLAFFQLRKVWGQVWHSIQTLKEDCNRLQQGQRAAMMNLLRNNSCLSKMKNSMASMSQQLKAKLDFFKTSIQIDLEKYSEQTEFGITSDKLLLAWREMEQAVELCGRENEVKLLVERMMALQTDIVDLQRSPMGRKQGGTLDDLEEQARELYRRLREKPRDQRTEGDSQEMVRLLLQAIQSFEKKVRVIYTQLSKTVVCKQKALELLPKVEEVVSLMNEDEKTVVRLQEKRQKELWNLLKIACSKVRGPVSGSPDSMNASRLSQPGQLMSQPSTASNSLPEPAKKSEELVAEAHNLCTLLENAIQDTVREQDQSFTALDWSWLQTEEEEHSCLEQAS
The following applies: at 0.1 µM.

In assay [9] the target is T3, Inhibitor of nuclear factor kappa-B kinase subunit beta (Homo sapiens). The following applies: at 1 µM.
Assay [10] deals with T4, Inhibitor of nuclear factor kappa-B kinase subunit epsilon (Homo sapiens) (UniProt Q14164).
T4 sequence (whole entry): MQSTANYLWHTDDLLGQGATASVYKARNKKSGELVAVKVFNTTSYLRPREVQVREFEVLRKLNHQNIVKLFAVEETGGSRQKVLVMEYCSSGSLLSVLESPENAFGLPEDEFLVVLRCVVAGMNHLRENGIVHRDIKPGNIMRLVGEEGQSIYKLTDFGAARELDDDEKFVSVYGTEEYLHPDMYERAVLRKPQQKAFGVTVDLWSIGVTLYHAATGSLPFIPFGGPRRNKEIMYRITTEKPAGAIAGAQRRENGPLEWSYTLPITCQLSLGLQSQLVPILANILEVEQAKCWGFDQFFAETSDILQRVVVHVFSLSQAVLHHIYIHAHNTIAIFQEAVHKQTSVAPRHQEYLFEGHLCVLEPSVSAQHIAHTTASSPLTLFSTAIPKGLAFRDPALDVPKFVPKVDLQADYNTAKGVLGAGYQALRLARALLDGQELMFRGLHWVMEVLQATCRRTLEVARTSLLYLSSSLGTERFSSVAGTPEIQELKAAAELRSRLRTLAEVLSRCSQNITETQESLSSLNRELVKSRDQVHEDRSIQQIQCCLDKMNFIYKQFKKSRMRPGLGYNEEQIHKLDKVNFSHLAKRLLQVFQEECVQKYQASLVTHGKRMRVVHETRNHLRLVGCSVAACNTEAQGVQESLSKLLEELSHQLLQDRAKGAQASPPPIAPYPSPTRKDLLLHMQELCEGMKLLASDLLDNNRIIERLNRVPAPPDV
The conditions noted are these: at 0.1 µM.

Assay [11] addresses T4, Inhibitor of nuclear factor kappa-B kinase subunit epsilon (Homo sapiens). The following applies: at 1 µM.
Assay [12] addresses T5, Serine/threonine-protein kinase Nek1 (Homo sapiens) (UniProt Q96PY6).
T5 sequence (whole entry): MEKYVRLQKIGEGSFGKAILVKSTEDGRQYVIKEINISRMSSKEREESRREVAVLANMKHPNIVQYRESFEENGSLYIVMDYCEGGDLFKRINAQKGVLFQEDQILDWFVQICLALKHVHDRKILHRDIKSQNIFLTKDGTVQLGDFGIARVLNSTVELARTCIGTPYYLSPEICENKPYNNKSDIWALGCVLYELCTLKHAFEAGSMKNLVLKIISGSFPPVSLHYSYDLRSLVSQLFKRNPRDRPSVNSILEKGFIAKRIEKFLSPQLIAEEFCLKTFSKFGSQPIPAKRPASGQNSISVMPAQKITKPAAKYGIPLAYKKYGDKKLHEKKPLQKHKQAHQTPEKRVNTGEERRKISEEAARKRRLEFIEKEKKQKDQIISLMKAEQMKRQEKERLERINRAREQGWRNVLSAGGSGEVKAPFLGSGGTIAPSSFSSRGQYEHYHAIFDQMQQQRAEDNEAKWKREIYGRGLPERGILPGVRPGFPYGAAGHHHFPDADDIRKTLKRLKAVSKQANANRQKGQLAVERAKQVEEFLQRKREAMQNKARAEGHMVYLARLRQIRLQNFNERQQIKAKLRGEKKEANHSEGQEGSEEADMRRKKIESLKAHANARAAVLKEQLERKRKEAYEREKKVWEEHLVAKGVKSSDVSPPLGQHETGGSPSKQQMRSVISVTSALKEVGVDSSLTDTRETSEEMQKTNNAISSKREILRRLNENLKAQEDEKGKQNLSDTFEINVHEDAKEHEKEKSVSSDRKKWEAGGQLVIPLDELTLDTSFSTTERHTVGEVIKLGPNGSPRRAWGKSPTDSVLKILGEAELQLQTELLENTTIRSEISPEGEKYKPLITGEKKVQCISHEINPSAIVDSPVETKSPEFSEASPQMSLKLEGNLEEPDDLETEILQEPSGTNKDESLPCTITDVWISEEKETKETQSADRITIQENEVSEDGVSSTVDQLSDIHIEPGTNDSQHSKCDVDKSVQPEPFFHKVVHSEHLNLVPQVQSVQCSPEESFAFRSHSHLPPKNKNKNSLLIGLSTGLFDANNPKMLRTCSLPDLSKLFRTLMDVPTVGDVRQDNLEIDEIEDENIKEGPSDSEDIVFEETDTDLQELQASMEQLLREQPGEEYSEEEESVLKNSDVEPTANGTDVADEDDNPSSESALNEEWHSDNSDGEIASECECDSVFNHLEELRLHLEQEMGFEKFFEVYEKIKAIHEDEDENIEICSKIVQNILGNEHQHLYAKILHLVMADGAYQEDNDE
The following applies: at 0.1 µM.

Assay [13] has as its target T5, Serine/threonine-protein kinase Nek1 (Homo sapiens). The conditions noted are these: at 1 µM.
For assay [14], the target named is T6, Serine/threonine-protein kinase Nek2 (Homo sapiens) (UniProt P51955).
T6 sequence (whole entry): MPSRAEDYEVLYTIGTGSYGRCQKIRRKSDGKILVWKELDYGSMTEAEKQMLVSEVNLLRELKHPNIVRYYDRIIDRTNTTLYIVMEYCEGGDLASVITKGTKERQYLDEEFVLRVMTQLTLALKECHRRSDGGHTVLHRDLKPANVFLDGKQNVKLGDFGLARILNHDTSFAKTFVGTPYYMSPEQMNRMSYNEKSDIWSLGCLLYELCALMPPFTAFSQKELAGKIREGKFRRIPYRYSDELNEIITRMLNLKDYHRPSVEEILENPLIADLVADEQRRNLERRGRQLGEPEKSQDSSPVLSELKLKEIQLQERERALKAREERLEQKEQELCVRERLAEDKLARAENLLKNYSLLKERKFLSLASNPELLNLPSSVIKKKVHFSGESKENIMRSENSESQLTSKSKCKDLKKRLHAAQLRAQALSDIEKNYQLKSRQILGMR
The conditions noted are these: at 0.1 µM.

Assay [15] has as its target T6, Serine/threonine-protein kinase Nek2 (Homo sapiens). The following applies: at 1 µM.
The target of assay [16] is Serine/threonine-protein kinase Nek6 (Homo sapiens) (UniProt Q9HC98). The conditions noted are these: at 0.1 µM.
Assay [17] has the same target. The conditions noted are these: at 1 µM.
Assay [18] concerns the target Serine/threonine-protein kinase Nek7 (Homo sapiens) (UniProt Q8TDX7). The conditions noted are these: at 0.1 µM.
Assay [19] has the same target. The conditions noted are these: at 1 µM.
Assay [20] has as its target T7, Serine/threonine-protein kinase Nek9 (Homo sapiens) (UniProt Q8TD19).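 Note: reported value is the mean percent inhibition of NEK9.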
T7 sequence (whole entry): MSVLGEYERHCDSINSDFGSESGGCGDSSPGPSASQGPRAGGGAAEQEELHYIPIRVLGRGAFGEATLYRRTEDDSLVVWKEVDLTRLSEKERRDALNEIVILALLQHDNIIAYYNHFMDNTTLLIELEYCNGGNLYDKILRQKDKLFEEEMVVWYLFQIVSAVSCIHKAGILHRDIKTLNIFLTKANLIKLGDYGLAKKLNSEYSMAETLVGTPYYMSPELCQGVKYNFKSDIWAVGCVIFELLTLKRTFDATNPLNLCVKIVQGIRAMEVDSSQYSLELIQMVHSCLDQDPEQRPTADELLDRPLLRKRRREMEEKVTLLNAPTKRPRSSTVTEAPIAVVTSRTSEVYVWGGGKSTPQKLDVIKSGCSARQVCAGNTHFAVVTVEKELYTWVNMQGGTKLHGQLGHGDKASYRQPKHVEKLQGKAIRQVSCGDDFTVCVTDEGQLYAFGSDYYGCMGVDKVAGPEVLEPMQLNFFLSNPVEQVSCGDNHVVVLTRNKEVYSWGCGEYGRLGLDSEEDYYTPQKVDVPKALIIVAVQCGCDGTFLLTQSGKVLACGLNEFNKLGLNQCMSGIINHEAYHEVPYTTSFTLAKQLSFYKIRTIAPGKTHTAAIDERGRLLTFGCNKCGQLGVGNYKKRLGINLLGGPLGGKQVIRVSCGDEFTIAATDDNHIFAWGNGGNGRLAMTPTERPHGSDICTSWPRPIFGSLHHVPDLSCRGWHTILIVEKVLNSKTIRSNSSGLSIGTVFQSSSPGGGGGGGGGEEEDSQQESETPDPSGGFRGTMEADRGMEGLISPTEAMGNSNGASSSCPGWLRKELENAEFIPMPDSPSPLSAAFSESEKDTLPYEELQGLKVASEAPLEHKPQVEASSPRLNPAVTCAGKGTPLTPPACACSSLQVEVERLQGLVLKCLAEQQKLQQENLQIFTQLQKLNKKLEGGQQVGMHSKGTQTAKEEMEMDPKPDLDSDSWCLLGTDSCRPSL
The conditions noted are these: at 0.1 µM.

One may read the inhibition as the change of the read-out against control, counted positive when it falls.

Sequence of Serine/threonine-protein kinase Nek6 (Homo sapiens) (Q9HC98 whole entry): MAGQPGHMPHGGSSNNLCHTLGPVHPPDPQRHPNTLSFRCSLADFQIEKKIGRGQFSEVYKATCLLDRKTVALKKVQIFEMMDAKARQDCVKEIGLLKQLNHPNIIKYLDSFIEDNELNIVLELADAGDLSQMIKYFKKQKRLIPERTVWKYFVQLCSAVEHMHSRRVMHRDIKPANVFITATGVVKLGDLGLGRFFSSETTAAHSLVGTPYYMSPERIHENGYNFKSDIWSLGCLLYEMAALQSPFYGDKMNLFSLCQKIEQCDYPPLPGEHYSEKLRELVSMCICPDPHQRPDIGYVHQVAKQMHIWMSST
Sequence of Casein kinase II subunit alpha (Homo sapiens) (P68400 whole entry, looked up): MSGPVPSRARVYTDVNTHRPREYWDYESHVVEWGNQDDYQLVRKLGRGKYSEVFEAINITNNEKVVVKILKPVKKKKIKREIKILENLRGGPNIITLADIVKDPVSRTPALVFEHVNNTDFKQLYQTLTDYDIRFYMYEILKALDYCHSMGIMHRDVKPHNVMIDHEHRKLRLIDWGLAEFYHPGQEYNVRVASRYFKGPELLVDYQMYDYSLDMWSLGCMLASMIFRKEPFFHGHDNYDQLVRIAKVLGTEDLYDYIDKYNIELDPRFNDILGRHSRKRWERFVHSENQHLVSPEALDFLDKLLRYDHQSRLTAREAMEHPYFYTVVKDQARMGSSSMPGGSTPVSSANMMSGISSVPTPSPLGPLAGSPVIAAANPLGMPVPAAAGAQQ
Sequence of Serine/threonine-protein kinase Nek7 (Homo sapiens) (Q8TDX7 whole entry, looked up): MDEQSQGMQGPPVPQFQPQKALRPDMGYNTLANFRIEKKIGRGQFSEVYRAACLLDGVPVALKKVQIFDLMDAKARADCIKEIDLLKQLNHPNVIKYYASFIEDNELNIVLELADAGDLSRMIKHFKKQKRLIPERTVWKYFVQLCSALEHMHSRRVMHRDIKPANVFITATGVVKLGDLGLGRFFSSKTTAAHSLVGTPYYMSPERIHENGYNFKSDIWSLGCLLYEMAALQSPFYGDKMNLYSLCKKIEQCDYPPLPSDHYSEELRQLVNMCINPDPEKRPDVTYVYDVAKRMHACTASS
Sequence of Sphingosine kinase 1 (Homo sapiens) (Q9NYA1 whole entry): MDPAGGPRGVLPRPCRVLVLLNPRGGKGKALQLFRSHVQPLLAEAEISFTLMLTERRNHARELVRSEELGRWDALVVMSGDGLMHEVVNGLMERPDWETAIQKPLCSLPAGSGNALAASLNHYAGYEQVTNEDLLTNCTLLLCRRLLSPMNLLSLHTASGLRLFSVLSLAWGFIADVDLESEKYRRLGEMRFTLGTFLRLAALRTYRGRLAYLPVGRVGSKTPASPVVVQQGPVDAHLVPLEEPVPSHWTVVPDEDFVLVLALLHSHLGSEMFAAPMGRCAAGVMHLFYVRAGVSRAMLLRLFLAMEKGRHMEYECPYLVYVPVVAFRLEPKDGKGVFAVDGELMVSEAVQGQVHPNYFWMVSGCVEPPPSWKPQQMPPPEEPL

With `O=C(Nc1n[nH]c2nc(-c3ccco3)ccc12)C1CC1`, the inhibition was -1.96% in assay [1]; 0.87% in assay [2]; -0.13% in assay [3]; 0.99% in assay [4]; -0.44% in [5]; 4.36% in assay [6]. In addition, the inhibition in assay [7] was -0.84%; in assay [8], -0.41%; in [9], -0.38%; in assay [10] it was -0.37%; in assay [11] it was -0.75%; in assay [12] it was 1.33%. In addition, the inhibition in assay [13] was 1.36%; in assay [14], -0.12%; in assay [15], 1.78%; in assay [16], 1.86%; in assay [17], -0.99%; in assay [18], 2.23%. In addition, the inhibition in [19] worked out at 2.61%; in assay [20] it was 6.28%.
